This is one part of a sample in which hits are shown more often than they occur.
Sfp inh – qHTS Assay for Inhibitors of Bacillus subtilis Sfp phosphopantetheinyl transferase (PPTase); 4'-phosphopantetheinyl transferase ffp (Bacillus subtilis), Q9F4F7; Biochemical Sfp PPTase activity, qHTS; Potency, µM, without a hit: largest response in the series, negative = inhibition, usual class: inhibitors; 310,000 tested, 3.5% active;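 further: the enzyme is Sfp with the accession as filed and its product quenches rhodamine fluorescence; 0% = enzyme reaction without inhibitor and -100% = no enzyme wells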
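Buffer: 50 mM Hepes-Na pH 7.6, 10 mM MgCl2, 0.01% Nonidet P-40, 0.01% BSA. Enzyme 15 nM, pre-exposed to compound 15 min; substrates then added and fluorescence change tracked over 30 min.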
VDR inhibitor – Inhibitors of the vitamin D receptor (VDR): qHTS | Potency, µM, for the others: max response, negative = inhibition, hits mostly inhibitors | Vitamin D3 receptor (Homo sapiens), P11473 | AID 504847, 2011 | VDR-SRC2-3 peptide fluorescence polarization, 2 h | 400,000 tested, 0.93% active; further: on the % scale 0 is the no-effect control and ±100 the full control effect
Target sequence (P11473 whole entry, looked up): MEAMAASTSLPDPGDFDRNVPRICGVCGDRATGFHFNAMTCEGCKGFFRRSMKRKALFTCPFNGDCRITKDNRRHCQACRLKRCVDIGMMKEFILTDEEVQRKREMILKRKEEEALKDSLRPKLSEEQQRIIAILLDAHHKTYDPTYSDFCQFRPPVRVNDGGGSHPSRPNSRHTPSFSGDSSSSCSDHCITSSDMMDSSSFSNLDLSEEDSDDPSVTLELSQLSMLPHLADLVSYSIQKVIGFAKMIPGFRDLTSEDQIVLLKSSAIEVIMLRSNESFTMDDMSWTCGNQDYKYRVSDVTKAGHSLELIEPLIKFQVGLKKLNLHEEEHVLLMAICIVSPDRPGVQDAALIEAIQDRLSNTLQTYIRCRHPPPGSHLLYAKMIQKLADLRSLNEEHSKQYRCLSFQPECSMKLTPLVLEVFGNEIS
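VDR–SRC2-3 interaction, FP format. Cmpds 23 nl via pintool, brief spin, 2 h ambient incubation.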
G9a inh – qHTS Assay for Inhibitors of Histone Lysine Methyltransferase G9a. G9a H3K9 monomethylation, AlphaScreen, 2 h. 350,000 tested, 8.8% active. Histone-lysine N-methyltransferase EHMT2 (Homo sapiens), Q96KQ7. AID 504332, 2011. Potency, µM (series often up to 102 µM), inactives show at the highest dose activity, negative = inhibition, hits mostly inhibitors; further: on the % scale 0 is the no-effect control and ±100 the full control effect; nearly all actives have a fitted effect of over 75% in size
Target sequence (Q96KQ7 913-1193 limits assumed): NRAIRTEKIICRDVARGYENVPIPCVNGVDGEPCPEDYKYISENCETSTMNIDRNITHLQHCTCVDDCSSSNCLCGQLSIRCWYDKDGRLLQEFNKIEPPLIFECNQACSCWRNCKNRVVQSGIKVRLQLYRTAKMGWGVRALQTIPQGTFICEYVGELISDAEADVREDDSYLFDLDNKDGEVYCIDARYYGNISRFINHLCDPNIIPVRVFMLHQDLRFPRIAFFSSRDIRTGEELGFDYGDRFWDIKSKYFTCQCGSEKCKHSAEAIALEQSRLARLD
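Chemiluminescent proximity detection of H3K9 monomethylation, read after 10 min bead incubation in the dark. Reaction: 20 nM G9a, 500 nM biotin-H3K9 peptide, 20 uM SAM cofactor, 2 h, room temperature, following 15 min enzyme-compound preincubation.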
ALOX12 inh – Primary qHTS assay for inhibitors of human arachidonate 12S-lipoxygenase (ALOX12): Round 2; purified 12hLO, xylenol orange hydroperoxide absorbance; Potency, µM (highest dose often 108 µM), inactives show at the highest dose activity change, negative = inhibition, most hits filed as inhibitors; 580,000 tested, 1.1% active; Polyunsaturated fatty acid lipoxygenase ALOX12 (Homo sapiens), P18054; further: on the % scale 0 is the no-effect control and ±100 the full control effect
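Purified human 12hLO at 150 nM in 25 mM Hepes, 0.01% Triton X-100, pH 7.0, preincubated 15 min at room temperature with compound. Reaction started with 40 uM arachidonic acid, 30 min at room temperature. Hydroperoxide measured by Fe-xylenol orange, 573/405 nm absorbance ratio.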
GRP78 ERSR act – qHTS for Inducers of the Endoplasmic Reticulum Stress Response (ERSR) in Human Glioma: qHTS; U87-MG GRP78 promoter luciferase reporter, 16 h; Potency, µM, inactives show at the top dose activation, hits mostly activators; 420,000 tested, 0.02% active; further: series mostly up to about 76 µM; % of control where 0% means no effect; nearly all actives have a fitted effect of over 35% in size
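ERSR induction read as luciferase luminescence (Bright-Glo, 10 min at room temperature) in stably transfected human U87-MG glioma cells exposed to compounds for 16 h, using GRP78 as sensor.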
* hit, by the source's call; ? = inconclusive; / = no result shown; ! = not active in a repeat; [ ] = dose if it differs, or a comment. The call rests on the fitted dose curve; in most records, active means well fitted curve in the direction sought with a large enough effect; inconclusive means small, poorly fitted or top-dose-only effect, or another doubt; inactive means no such curve, though single readings can be large; an effect the other way counts as inactive or inconclusive. Potency means the concentration at half of the fitted maximal effect.

SMILES | Sfp inh | VDR inhibitor | G9a inh | ALOX12 inh | GRP78 ERSR act
COc1ccccc1Nc1nc(C)c(C(=O)Nc2ccccc2)s1 | 3% | -3% | 50µM* | -24% | ?
Cc1ccc(CNc2ccc3c(c2)OCO3)cc1 | 56µM* | -23% | ? | / | 12%
CCN(CC)c1ccc(C2C(C(=O)Nc3ccccc3F)=C(C)NC3=C2C(=O)CCC3)cc1 (configuration not stated) | / | / | / | -3% | /
O=C(NNS(=O)(=O)c1ccc([N+](=O)[O-])cc1)c1ccccc1 | / | -5% | / | -27% | -3%
CCOC(=O)c1ccccc1NC(=O)Nc1cccc(Cl)c1 | / | / | / | 8% | /
COc1ccc(N=Cc2c(O)ccc3ccccc23)cc1 | ? | 6% | 0.79µM* | ? | -7%
COc1cccc(N2CC(C(=O)N3CCC(C(=O)NCCc4ccc(F)cc4)C3)NC2=O)c1 (configuration not stated) | / | / | / | 46% | /
O=C(NC(=S)Nc1ccccc1N1CCOCC1)c1cccs1 | 2% | 3% | ? | ? | -3%
CCN(CC)Cc1ccc(CNS(=O)(=O)c2cccs2)cc1 | / | / | / | -27% | /
O=C1CS/C(=N/N=C/c2ccco2)N1Cc1ccc(F)cc1 | -16% | -1% | ? | 6% | 7%
CCOc1cc(C)c(Cl)cc1S(=O)(=O)NCCO | / | / | / | 6% | /
O=C(NC1(c2ccccc2)CCC1)c1cc2ccccc2oc1=O | / | / | / | 23% | /
Cc1ccc2nc(SCC(=O)NCc3ccc(F)cc3)[nH]c2c1 | 10% | -15% | -41% | 11% | 4%
CCCn1c(=S)[nH]c2cc(C(=O)NCC3CCCO3)ccc2c1=O (configuration not stated) | 2% | -8% | 10µM* | 12%[57.4 µM] | -1%
COc1cc(C)ccc1NC(=O)Cc1csc(NC(=O)Nc2ccccc2OC)n1 | / | 10% | 13µM* | -8% | -3%
O=C(CCN1CCN(c2cnccn2)CC1)Nc1ccccc1Cl | / | / | / | 16% | /
COc1ccc(CN2CCCC23Cc2ccccc2CNC3=O)cc1F (configuration not stated) | / | / | / | 16%[6.33 µM] | /
COC(=O)CCC(=O)NC(=S)Nc1sc(C)c(C)c1C(N)=O | -23% | -1% | 8.9µM* | -11% | -6%
CN(C)c1ccc(C(=O)Nc2nc3c(s2)CCCC3)cc1 | ? | -27% | 35µM* | ? | -8%
CC(=O)NC1=NN(C(C)=O)C(c2ccccc2OCc2ccccc2Cl)S1 (configuration not stated) | / | / | / | -20% | /
CC(=O)c1cccc(OCc2cc(C(=O)N3C[C@@H](C)O[C@@H](C)C3)no2)c1 | 3% | -9% | 45µM* | 32% | 10%
CCOc1ccc(OCC)c(NC(=O)CN2CCN(c3cccc(C)c3)CC2)c1 | 25µM* | 4% | 3.5µM* | ? | -2%
Cc1nc(Nc2ccc(S(N)(=O)=O)cc2)sc1-c1ccccc1 | -2% | 8% | 32µM* | ? | -3%
NS(=O)(=O)c1ccc(NC(=S)Nc2ccc(S(=O)(=O)Nc3nccs3)cc2)cc1 | / | / | / | -24% | -4%
CCNC(=O)CSc1ncnc2cc(-c3ccc(F)cc3)sc12 | / | / | / | -17% | /
SMILES | Sfp inh | VDR inhibitor | G9a inh | ALOX12 inh | GRP78 ERSR act
O=C(COC(=O)c1ccco1)Nc1ccc(N2CCOCC2)cc1 | / | 1% | 22µM* | ? | 4%
COc1cc(NC(=S)NC(=O)c2cccs2)ccc1NC(=O)C(C)C | -13% | 5% | ? | 7.1µM* | -2%
C=CCOc1c(Br)cc(CNn2c(C)n[nH]c2=S)cc1OCC | -7% | -1% | 16µM* | ? | -5%
COc1cc(OC)c(C(=O)Oc2ccc(C#N)cc2OC)cc1OC | / | / | / | -41% | /
Cn1c(-c2ccc(F)cc2)cnc1NCc1ccc(F)cc1F | -18% | -7% | / | ? | 0%
Cc1cc(=O)n2c(C(=O)Nc3ccc(C(=O)OC(C)C)cc3)c(C(=O)Nc3ccccc3)sc2n1 | -21% | -1% | 45µM* | 20% | 16%
O=c1oc2c3c4c(cc2s1)CCCN4CCC3 | 18µM* | 79µM* | 7.9µM* | 18µM* | -2%
Cc1ccc(N2CCN(C(=O)c3cc4ccccc4[nH]3)CC2)cc1 | / | / | / | -50% | /
COCC(=O)N1CCC2(CC1)OCCN2S(=O)(=O)c1c(C)cc(C)cc1C | / | / | / | -2% | /
CCCc1cc2c(=O)c(-c3nc4ccccc4s3)c(COCC(=O)O)oc2cc1O | -8% | 2% | 50µM* | ? | -1%
COc1ccc(CN2CC3=C(C2=O)C(c2cc(OC)c(OC)c(OC)c2)NC(=O)N3)cc1 (configuration not stated) | / | / | / | -27% | /
O=C(O)c1cc(Cl)ccc1Br | / | / | / | 3% | /
O=C(CN1C(=O)/C(=C/c2ccco2)SC1=S)Nc1ccc(O)c(C(=O)O)c1 | 50µM* | -6% | 25µM* | ? | 0%
Cc1ccc(/C([O-])=C(/C(=S)NCc2ccccc2)[n+]2ccccc2)cc1[N+](=O)[O-] | -26% | -6% | 20µM* | ? | -1%
O=C(O)c1ccc(Nc2ncc([N+](=O)[O-])cc2[N+](=O)[O-])cc1 | -20% | -10% | 45µM* | ? | -6%
COC(=O)c1scc(C)c1NC(=O)c1ccc(Cl)cc1 | 16% | -4% | 15%[0.501 µM] | / | -1%
CCOC(=O)c1c(NC(=O)CCNCc2ccco2)sc2c1CCC2 | ? | 8% | 14µM* | / | -5%
O=C(CCCc1nc2ccccc2o1)NCc1ccc(F)cc1 | / | / | / | -30% | /
Cc1ccccc1NC(=O)CSc1ccc(-c2ccccn2)nn1 | 14% | -10% | 11µM* | 5% | -3%
C/C(=N\Nc1cc(C)nc(NCc2ccccc2)n1)c1ccncc1 | / | / | / | 17% | /
Cc1nn(-c2ccccc2)cc1C(=O)N1CCC(C(C)C(=O)NCc2ccc3c(c2)OCO3)CC1 (configuration not stated) | / | / | / | -3% | /
CCN1CCN(C(=O)/C=C/c2ccc(C(C)C)cc2)CC1 | / | 0% | / | 0% | 3%
CCN(C(=O)Cn1nnc2sc(-c3ccccc3)cc2c1=O)c1cccc(C)c1 | / | -16% | 4.5µM* | ? | /
Cc1ccc(S(=O)(=O)c2nnn3c2nc(NCc2ccc4c(c2)OCO4)c2sccc23)cc1 | / | 12% | -9%[59 µM] | -12% | -4%
Cc1ccc(S(=O)(=O)c2nc(C(C)(C)C)oc2N2CCOCC2)cc1 | 28µM* | ? | 8.9µM* | -2% | -5%
